The whole screen tested about 2,300 compounds, of which about 1,500 (65%) were called active.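 How the source made its calls: active means mean inhibition over three repeats above a set limit taken from the earlier primary screen (cut at about 30% in these data); inactive means the rest.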 So high a share suggests a set chosen from earlier hits. A selection follows.
Target: Platelet-activating factor acetylhydrolase 2, cytoplasmic (Homo sapiens) (UniProt Q99487)
Test: inhibition of cytoplasmic PAF acetylhydrolase 2 – biochemical, fluorescence polarization, human, confirmation (AID 493030);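 further: inhibitor blocks binding of rhodamine activity probe so polarization falls; 0% = enzyme with DMSO and 100% = wells lacking PAFAH2 protein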
Settings: recombinant PAFAH2, FP-rhodamine activity probe, at 3.39 µM, stronger effect = higher value

| Compound | inhibition |
| --- | --- |
| O=C(COC(=O)/C=C/c1ccc(OC(F)F)cc1)NC1CCCCC1 | 62.1% (active) |
| Cc1oc2cc(Br)c(O)c(Br)c2c1C(=O)c1ccccc1 | 49.5% (active) |
| O=C(Nc1nnc(SCc2c(Cl)cccc2Cl)s1)C1CCCO1 (centres undefined) | 24% (inactive) |
| Cc1ccc(-c2nc3c(cnn3-c3ccccc3)c(=O)o2)cc1 | 44% (active) |
| O=C(COC(=O)c1n[nH]c2ccccc12)Nc1ccccc1Br | 38.6% (active) |
| O=C(COC(=O)c1ccco1)Nc1ccc(Cl)cn1 | 33.1% (active) |
| CCC(C)c1ccc(NC(=O)COC(=O)C2CCCC2)cc1 (centres undefined) | 21.6% (inactive) |
| Cc1ccc(F)cc1S(=O)(=O)Nc1cccc(C(=O)N2CCCC(C(N)=O)C2)c1 (centres undefined) | 12.6% (inactive) |
| O=C(COC(=O)c1n[nH]c2ccccc12)NCc1ccccc1 | 28.3% (inactive) |
| N#Cc1cccc(NC(=O)COC(=O)c2ccccc2C(=O)c2ccc(Cl)c([N+](=O)[O-])c2)c1 | 34.2% (active) |
| O=C(COC(=O)c1ccc2c(c1)OCCO2)NCc1ccccc1 | 45.8% (active) |
| COc1ccc(C(=O)OCC(=O)c2ccc(Cl)s2)c(OC)c1OC | 73.5% (active) |
| O=C(COC(=O)c1cccnc1Cl)NC12CC3CC(CC(C3)C1)C2 | 74.8% (active) |
| CC(NC(=O)COC(=O)c1ccc2c(c1)OCO2)c1ccccc1 (centres undefined) | 45.8% (active) |
| COc1ccc(/C=C/C(=O)OCC(=O)NC2CCCCCC2)cc1OC | 79.4% (active) |
| Cc1cnc(NC(=O)CSc2c(Cl)cccc2Cl)s1 | 21.7% (inactive) |
| COc1ccc(C(=O)OCC(=O)NCC2CCCCC2)cc1S(=O)(=O)N1CCCc2ccccc21 | 60.8% (active) |
| Cc1ccc(/C=C/C(=O)OCC(=O)Nc2cccnc2Cl)cc1 | 23.7% (inactive) |
| Cc1ccc(Cl)cc1NC(=O)COC(=O)C1CCCCC1 | 17.7% (inactive) |
| COc1ccc(C(=O)OCC(=O)Nc2cccc(C(C)=O)c2)cc1OC | 79% (active) |
| COc1ccc(C(=O)ON=C2c3ccccc3-c3ccccc32)cc1OC | 68.7% (active) |
| Cc1ccc2c(c1)C1CN(C)CCC1N2C(=O)c1ccccc1NS(=O)(=O)c1ccc(F)cc1C (centres undefined) | 34.1% (active) |
| O=C(COC(=O)c1ccccc1SCC(=O)NC1CCCCC1)NC1CCCCC1 | 73.7% (active) |
| CCc1c(SCCC(=O)O)nc2ccccc2c1C | -1.24% (inactive) |
| COc1ccc(C(=O)O/N=C(\N)Cc2ccc(Cl)cc2Cl)cc1OC | 80.9% (active) |
| Cc1cc(C(=O)OCC(=O)Nc2ccccc2Cl)c(C)o1 | 31.5% (active) |
| O=C(COC(=O)/C=C/c1ccc(Br)o1)Nc1cccc(S(=O)(=O)N2CCOCC2)c1 | 26.4% (inactive) |
| COc1ccc(OC)c(/C=C/C(=O)OCC(=O)Nc2ccc3c(c2)OCCO3)c1 | 48.2% (active) |
| O=C(ON=C1CCN(S(=O)(=O)c2ccccc2)CC1)c1ccc(Cl)cc1 | 87.2% (active) |

Reference: PubChem BioAssay AID493030 (The Scripps Research Institute Molecular Screening Center, 2011)
